The text below walks through data of PubChem BioAssay (NCI).

The structures appear in SMILES notation. The panel holds about 83,000 compounds, 20% with a hit somewhere; the sample as a whole holds those more often.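 Results are percent growth after 48 hours of single-concentration exposure. 100 means growth as in untreated cells, lower positive values show inhibition; negative values down to -100 show cell death.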 Values without a mark were called inactive. Activity calls are given as the source filed them. The calls were made as follows: active = growth percent below 10; inactive = the rest.

Holding throughout (assay): NCI-60 one-dose screen, 48 h (100 = growth as untreated, 0 = no growth, -100 = all killed)
Holding throughout (conditions): 10 µM unless noted

Assay [1] relates to HCT-15 colon.
Assay [2] relates to HT29 colon.
The test system of assay [3] is SNB-75 CNS.
The subject of assay [4] is SNB-19 CNS.
Assay [5] concerns U251 CNS.
Assay [6] concerns PC-3 prostate.
The test system of assay [7] is SK-MEL-5 melanoma.
The test system of assay [8] is UACC-62 melanoma.
The subject of assay [9] is LOX IMVI melanoma.
Assay [10] concerns SK-MEL-28 melanoma.
The subject of assay [11] is SK-MEL-2 melanoma.
Assay [12] concerns EKVX NSCLC.
The subject of assay [13] is SN12C renal.
For assay [14], the system named is UO-31 renal.
Assay [15] has as its system TK-10 renal.
In assay [16] the test system is ACHN renal.
Assay [17] relates to CAKI-1 renal.
Assay [18] concerns CCRF-CEM leukemia.
The subject of assay [19] is MOLT-4 leukemia.

Take `N#CC1=C(N)Oc2c(ccc3ccccc23)C1c1ccc([N+](=O)[O-])cc1` (configuration not stated): the growth was 41.5% in assay [1]; 90.3% in assay [2]; 44.8% in assay [3]; 87.8% in assay [4]; 89.8% in [5]; 65.4% in assay [6]. Further, the growth in assay [7] was 86%; in assay [8], 65.6%; in [9] it was 59.1%; in assay [10], 89.3%; in [11], 86%; in assay [12], 76.9%. Besides, the growth in [13] is 90.4%; in assay [14] it was 54.7%; in [15], 145%; in assay [16], 90.3%; in assay [17] it was 41.6%; in [18], 66.9%. In addition, the growth in [19] was 58.6%.
As to `O=C1CCC(NC(=S)Nc2ccccc2)N1` (configuration not stated), the growth was 113% in [1]; 98.3% in assay [2]; 113% in assay [3]; 100% in [4]; 104% in assay [5]; 102% in assay [6]. For the same compound, the growth in assay [7] is 106%; in assay [8], 99.9%; in assay [9] it was 97.5%; in assay [10], 108%; in [11], 103%; in assay [12], 117%. Further, the growth in [13] was 97.4%; in assay [14], 95.3%; in [15], 101%; in assay [16] it was 109%; in [17] it was 106%; in [18] it was 97.2%. In addition, the growth in [19] was 106%.
On to `COc1ccc(/C(C)=N/NC(=O)CSc2nc3ccccc3c(=O)n2Cc2ccc(S(N)(=O)=O)cc2)c(OC)c1`, for which the growth in assay [1] was 96.2%; in assay [2], 111%; in assay [3], 82.9%; in [4], 95.5%; in assay [5] it was 103%; in assay [6] it was 97.1%. Moreover, the growth is 98% in assay [7]; 96.9% in assay [8]; 94.2% in [9]; 110% in assay [10]; 115% in assay [11]; 89.9% in [12]. Further, the growth in [13] is 100%; in [14], 80%; in assay [15], 108%; in [16], 105%; in [17], 89.9%; in [18], 104%. The growth in [19] is 97.9%.
Take `Cn1/c(=N/NC(N)=S)ccc2ccccc21`: the growth in assay [1] is 82.3%; in assay [2], 57.9%; in assay [3] it was 101%; in assay [4] it was 105%; in [5] it was 97.5%; in [6], 76.7%. Also, the growth in [7] is 102%; in assay [8] it was 102%; in assay [9], 102%; in [10] it was 117%; in assay [11], 117%; in assay [12] it was 78.1%. Moreover, the growth was 91.3% in [13]; 62.7% in assay [14]; 113% in [15]; 95.2% in assay [16]; 95.7% in assay [17]; 63.9% in assay [18]. Further, the growth in [19] is 48.5%.
As to `O=C(Nc1nc(-c2ccc(Br)cc2)cs1)c1cc(-c2ccc(Br)cc2)nc2ccc(Cl)cc12`, the growth in [1] was 81.6%; in [2] it was 72.6%; in assay [3], 87.3%; in assay [4] it was 86.7%; in assay [5] it was 76.8%; in [6] it was 72.8%. Also, the growth in [7] is 91.2%; in assay [8] it was 77.8%; in assay [9] it was 94.8%; in assay [10], 95.9%; in assay [11] it was 93.9%; in assay [12], 77.8%. The growth is 85.1% in assay [13]; 64.2% in [14]; 115% in assay [15]; 85% in assay [16]; 79.3% in assay [17]; 77.8% in [18]. For the same compound, in assay [19], the growth is 80.6%.
For `FC(F)(F)c1cccc(Nc2ccccc2)c1`, the growth in assay [1] is 99.4%; in [2] it was 105%; in assay [3], 94.7%; in assay [4], 98.2%; in assay [5] it was 97.7%; in [6], 102%. Moreover, the growth in assay [7] is 103%; in assay [8], 96.5%; in assay [9] it was 98.7%; in assay [10], 102%; in [11], 88.7%; in assay [12] it was 101%. The growth in assay [13] is 101%; in assay [14], 97.6%; in assay [15], 94%; in [16], 99.6%; in [17], 97.5%; in [18], 109%. Further, in assay [19], the growth was 89.9%.
Turning to `COC(=O)C(c1ccccc1)C(CC(=O)c1ccccc1)c1ccccc1` (configuration not stated), the growth in assay [1] was 97.1%; in assay [2] it was 79.1%; in assay [3], 83.2%; in assay [4], 101%; in assay [5] it was 92.2%; in assay [6], 62.3%. For the same compound, the growth is 82.1% in assay [7]; 88.7% in assay [8]; 82.7% in [9]; 91.8% in assay [10]; 85.5% in assay [11]; 58.3% in [12]. The growth in assay [13] was 102%; in assay [14], 75%; in [15] it was 92.4%; in [16], 86.6%; in assay [17], 74.8%; in assay [18], 84.7%. Moreover, the growth in assay [19] was 71%.
For the compound `Cc1cc(Nc2cccc(C(F)(F)F)c2)n2c(nc3ccccc32)c1C#N`, the growth is 12.2% in assay [1]; 13.2% in assay [2]; 59.4% in assay [3]; 40.7% in [4]; 11.6% in assay [5]; 21.8% in [6]. Besides, the growth in assay [7] was 4.24% (active); in assay [8] it was 37.9%; in [9], 59.6%; in assay [10], 54.8%; in assay [11] it was 28.7%; in assay [12] it was 31.5%. Moreover, the growth is 25.4% in assay [13]; 28.3% in assay [14]; 58.3% in [15]; 46.9% in assay [16]; 38.7% in assay [17]; 55.8% in assay [18]. The growth in [19] was 56.6%.
